# For some assays here: Potency and affinity values are given separately.
# Experiments:
# Design in all cases: scale not given: direction of the effect not stated beside the values
# [1] = biological target: Protein translocase subunit SecA (Escherichia coli (strain K12)) (UniProt P10408); test: Assay to Identify E. coli SecA ATPase Inhibitors; format: functional; conditions: 30 µM
# [2] = biological target: T1, Ubiquitin-activating enzyme e1, putative (Leishmania donovani (strain BPK282A1)) (UniProt E9BSI1); test: Leishmania donovani Ubiquitin Activating Enzyme (LdE1); format: functional; conditions: 30 µM
# T1 sequence (whole entry): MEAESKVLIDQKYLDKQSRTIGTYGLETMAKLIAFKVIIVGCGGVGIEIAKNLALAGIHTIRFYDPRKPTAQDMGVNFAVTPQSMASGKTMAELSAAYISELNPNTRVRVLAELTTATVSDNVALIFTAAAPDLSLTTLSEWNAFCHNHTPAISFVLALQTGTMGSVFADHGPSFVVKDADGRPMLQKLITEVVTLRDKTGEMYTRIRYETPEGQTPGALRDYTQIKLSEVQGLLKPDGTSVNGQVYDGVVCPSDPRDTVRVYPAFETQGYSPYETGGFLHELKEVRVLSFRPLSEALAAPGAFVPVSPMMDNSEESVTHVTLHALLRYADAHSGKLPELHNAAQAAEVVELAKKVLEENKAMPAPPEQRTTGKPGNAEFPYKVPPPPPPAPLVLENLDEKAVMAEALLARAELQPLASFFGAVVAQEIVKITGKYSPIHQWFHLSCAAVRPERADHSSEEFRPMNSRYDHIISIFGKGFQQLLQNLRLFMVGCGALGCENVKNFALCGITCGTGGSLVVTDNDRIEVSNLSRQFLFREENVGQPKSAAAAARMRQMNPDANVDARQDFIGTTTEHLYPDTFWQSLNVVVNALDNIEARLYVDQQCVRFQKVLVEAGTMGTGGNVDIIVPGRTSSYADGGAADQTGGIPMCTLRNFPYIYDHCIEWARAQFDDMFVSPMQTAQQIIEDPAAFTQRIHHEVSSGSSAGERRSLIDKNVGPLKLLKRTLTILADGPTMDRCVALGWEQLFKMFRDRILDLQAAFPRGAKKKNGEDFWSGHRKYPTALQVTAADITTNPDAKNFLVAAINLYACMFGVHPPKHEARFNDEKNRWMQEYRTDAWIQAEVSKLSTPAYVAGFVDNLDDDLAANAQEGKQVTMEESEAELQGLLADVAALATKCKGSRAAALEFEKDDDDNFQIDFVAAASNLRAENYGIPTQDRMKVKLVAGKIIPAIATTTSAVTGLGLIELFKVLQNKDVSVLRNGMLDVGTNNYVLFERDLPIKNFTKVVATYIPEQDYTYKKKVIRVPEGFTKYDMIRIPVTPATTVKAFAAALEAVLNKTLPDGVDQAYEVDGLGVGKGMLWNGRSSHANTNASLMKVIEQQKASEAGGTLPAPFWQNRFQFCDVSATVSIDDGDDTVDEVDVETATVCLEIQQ
# [3] = biological target: AMP-activated protein kinase, AMPK (Homo sapiens) (UniProt P54646+O43741+P54619+Q9UGJ0+Q9Y478+Q13131+Q9UGI9); test: AMP-dependent Kinase enzyme assay. An in vitro enzyme assay that detects ADP turnover that is directly proportional to AMPK activity. This uses naive AMPK that is activated during the assay with MK-8722; format: functional; conditions: 30 µM
# [4] = biological target: Sialic acid-binding Ig-like lectin 9 (Homo sapiens) (UniProt Q9Y336); test: Hs-Siglec9 ALPHAscreen SOP 20170721; conditions: 10 µM
# Chain of Sialic acid-binding Ig-like lectin 9 (Homo sapiens) (Q9Y336 whole entry): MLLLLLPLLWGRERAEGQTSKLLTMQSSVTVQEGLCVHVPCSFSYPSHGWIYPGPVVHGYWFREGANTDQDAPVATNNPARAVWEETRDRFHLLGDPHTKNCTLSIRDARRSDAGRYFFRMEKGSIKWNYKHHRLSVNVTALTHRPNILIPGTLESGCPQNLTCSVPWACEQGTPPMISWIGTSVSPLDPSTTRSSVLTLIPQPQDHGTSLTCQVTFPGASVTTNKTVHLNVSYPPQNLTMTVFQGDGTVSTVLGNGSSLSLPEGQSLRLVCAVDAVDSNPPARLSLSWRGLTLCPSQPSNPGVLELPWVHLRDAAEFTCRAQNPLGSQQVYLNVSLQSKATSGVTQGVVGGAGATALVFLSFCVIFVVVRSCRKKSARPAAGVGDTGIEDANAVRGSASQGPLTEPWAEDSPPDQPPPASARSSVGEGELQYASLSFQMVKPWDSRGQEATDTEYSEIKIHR
# Trypanosoma cruzi = test: Trypanosoma cruzi phosphomannomutase and mannose-1-phosphate guanylyltransferase assay; format: functional; conditions: 10 µM
# [5] = biological target: T2, Arginase-2, mitochondrial (Homo sapiens) (UniProt P78540); test: in vitro enzyme assay to detect the production of urea directly proportional to the activity of Arginase II; format: functional; conditions: 33.3 µM; further: in the data most compounds retested in dose-response had high values
# T2 sequence (whole entry): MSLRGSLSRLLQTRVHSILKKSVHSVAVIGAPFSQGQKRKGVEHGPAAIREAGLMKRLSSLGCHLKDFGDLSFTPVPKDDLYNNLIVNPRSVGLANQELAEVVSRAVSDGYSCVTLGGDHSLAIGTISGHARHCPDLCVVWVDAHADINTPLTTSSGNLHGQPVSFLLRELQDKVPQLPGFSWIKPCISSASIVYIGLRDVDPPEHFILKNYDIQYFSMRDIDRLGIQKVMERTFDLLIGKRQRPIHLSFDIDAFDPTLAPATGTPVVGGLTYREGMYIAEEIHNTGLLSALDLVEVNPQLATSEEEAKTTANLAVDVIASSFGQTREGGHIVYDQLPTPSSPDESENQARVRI
# [6] = biological target: T3, Proteasome subunit beta (Trypanosoma cruzi) (UniProt O96673); test: Trypanosoma cruzi proteasome chymotrypsin-like activity (TcProtChymo) assay.; further: in the data most compounds retested in dose-response had high values; format: functional; conditions: 9.37 µM
# T3 sequence (whole entry): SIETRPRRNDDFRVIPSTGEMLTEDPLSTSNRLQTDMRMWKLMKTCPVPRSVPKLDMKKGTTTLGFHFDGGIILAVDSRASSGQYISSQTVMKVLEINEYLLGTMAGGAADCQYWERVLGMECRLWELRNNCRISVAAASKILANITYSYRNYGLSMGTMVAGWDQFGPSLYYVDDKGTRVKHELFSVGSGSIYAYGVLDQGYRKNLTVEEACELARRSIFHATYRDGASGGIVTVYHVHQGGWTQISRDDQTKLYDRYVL
# Homo sapiens = species on record: Homo sapiens; test: To identify inhibition of the IFN signalling (Jak-Stat) pathway via expression of an eGFP reporter gene under the control of an IFN-stimulated response element (ISRE) containing MxA promoter.; format: functional; conditions: 30 µM
# [7] = biological target: T4, Tyrosyl-tRNA synthetase, putative (Trypanosoma cruzi (strain CL Brener)) (UniProt Q4DSP6); test: Trypanosoma cruzi tyrosyl tRNA synthetase (TcYRS) _High Tyrosine SOP; format: functional; conditions: 30 µM; further: in the data most compounds retested in dose-response had high values
# T4 sequence (whole entry): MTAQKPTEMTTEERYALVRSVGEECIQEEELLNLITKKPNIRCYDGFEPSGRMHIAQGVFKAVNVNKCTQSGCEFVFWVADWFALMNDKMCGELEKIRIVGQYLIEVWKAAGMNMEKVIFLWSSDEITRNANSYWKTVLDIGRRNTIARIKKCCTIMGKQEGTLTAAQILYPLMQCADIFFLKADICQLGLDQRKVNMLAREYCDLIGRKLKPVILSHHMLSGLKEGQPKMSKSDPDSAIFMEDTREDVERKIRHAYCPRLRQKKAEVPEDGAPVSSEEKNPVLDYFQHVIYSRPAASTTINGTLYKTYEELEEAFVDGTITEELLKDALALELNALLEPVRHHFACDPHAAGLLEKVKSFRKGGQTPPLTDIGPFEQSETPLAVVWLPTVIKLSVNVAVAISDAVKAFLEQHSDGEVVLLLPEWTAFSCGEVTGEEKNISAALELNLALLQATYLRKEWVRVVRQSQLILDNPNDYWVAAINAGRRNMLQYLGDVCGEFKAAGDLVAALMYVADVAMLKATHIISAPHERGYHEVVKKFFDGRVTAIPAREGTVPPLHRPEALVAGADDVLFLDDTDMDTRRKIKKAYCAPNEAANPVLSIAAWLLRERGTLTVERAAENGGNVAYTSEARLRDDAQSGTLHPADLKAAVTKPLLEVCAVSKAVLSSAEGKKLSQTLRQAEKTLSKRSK
# [8] = biological target: T4, Tyrosyl-tRNA synthetase, putative (Trypanosoma cruzi (strain CL Brener)); test: Trypanosoma cruzi tyrosyl tRNA synthetase (TcYRS) SOP; format: functional; conditions: 30 µM
# [9] = biological target: Chromo domain-containing protein 1 (Saccharomyces cerevisiae (strain ATCC 204508 / S288c) (Baker's yeast)) (UniProt P32657); test: ScCHD-1 Enzyme Inhibition Assay; format: functional; conditions: 30 µM; further: in the data most compounds retested in dose-response had high values
# Chain of Chromo domain-containing protein 1 (Saccharomyces cerevisiae (strain ATCC 204508 / S288c) (Baker's yeast)) (P32657 whole entry, the tested form may be a part): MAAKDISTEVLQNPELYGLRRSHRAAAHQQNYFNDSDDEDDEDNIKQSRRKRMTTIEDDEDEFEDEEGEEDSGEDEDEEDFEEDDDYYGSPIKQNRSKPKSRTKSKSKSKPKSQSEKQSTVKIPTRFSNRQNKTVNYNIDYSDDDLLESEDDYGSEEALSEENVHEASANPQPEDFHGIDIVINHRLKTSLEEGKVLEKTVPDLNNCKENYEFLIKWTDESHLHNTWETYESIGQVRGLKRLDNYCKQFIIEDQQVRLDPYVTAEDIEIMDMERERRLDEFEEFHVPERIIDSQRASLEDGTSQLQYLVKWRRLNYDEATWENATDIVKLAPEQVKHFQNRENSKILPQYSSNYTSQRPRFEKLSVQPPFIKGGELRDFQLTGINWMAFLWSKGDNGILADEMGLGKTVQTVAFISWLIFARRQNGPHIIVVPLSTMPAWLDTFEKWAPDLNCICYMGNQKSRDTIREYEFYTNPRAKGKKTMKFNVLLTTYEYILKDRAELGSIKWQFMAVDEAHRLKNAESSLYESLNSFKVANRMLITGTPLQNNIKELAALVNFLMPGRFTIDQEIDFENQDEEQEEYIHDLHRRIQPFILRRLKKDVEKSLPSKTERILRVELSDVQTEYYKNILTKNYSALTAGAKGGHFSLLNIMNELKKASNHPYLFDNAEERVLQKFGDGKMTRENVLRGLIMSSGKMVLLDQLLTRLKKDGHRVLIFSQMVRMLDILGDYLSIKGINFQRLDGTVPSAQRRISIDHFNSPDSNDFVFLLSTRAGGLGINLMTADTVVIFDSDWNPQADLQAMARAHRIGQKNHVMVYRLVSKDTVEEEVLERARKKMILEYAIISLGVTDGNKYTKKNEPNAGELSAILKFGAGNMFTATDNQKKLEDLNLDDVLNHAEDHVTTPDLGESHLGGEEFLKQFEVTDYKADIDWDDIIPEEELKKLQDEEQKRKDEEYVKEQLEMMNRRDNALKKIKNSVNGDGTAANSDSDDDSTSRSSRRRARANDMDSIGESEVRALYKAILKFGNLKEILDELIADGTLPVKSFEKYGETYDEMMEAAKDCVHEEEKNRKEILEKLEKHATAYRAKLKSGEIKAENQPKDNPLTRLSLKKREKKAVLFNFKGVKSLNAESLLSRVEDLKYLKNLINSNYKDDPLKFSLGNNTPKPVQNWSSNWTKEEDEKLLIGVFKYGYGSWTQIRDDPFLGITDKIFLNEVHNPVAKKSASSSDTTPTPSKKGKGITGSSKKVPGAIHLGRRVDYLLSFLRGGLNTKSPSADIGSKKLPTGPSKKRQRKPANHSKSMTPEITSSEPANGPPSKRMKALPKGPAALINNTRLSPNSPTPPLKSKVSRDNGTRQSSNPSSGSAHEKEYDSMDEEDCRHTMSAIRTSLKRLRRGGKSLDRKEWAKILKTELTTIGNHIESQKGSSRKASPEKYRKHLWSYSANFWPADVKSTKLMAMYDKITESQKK
# Chain of Protein translocase subunit SecA (Escherichia coli (strain K12)) (P10408 whole entry): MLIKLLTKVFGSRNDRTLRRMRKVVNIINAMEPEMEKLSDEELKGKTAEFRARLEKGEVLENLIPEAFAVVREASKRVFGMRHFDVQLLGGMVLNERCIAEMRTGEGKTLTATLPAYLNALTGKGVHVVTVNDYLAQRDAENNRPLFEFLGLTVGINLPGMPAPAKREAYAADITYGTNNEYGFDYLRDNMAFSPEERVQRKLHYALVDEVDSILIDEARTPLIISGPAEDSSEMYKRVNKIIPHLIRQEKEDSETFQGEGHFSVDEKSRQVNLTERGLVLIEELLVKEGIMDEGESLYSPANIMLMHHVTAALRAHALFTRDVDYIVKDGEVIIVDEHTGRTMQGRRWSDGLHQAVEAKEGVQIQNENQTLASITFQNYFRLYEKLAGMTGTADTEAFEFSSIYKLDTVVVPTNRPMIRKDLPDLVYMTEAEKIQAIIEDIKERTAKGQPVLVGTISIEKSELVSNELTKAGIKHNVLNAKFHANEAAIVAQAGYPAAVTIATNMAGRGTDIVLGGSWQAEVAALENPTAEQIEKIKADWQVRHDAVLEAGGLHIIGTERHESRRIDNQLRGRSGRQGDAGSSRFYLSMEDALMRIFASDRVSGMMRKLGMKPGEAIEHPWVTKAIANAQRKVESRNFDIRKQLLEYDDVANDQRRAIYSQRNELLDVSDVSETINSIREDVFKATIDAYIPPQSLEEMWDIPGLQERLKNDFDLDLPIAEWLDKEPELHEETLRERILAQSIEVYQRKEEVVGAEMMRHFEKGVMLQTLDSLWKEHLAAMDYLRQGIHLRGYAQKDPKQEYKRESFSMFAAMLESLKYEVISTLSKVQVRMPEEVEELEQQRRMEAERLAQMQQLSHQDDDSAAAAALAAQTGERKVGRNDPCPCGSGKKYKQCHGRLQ
smiles,measurement,setting,value
O=C(C1CCN(c2snc3ccccc23)CC1)N1CCCCCC1,Percent Effect,[1],1.1%
same,Percent Effect,[2],24.1%
same,Percent Effect,[3],2.83%
same,Percent Effect,[4],-3.46%
same,Percent Effect,Trypanosoma cruzi,-0.923%
same,Percent Effect,[5],-4.52%
same,Percent Effect,[6],13.7%
same,Percent Effect,Homo sapiens,59.6%
same,Percent Effect,[7],5.21%
same,Percent Effect,[8],7.59%
same,Percent Effect,[9],-21.3%
Cc1ccoc1-c1nnc(CNCC2CCCN2c2cccnn2)o1 (stereo not given),Percent Effect,[1],-6.58%
same,Percent Effect,[2],0%
same,Percent Effect,[3],-0.825%
same,Percent Effect,[4],2.96%
same,Percent Effect,Trypanosoma cruzi,1.98%
same,Percent Effect,[5],-0.798%
same,Percent Effect,[6],9.33%
same,Percent Effect,Homo sapiens,6.87%
same,Percent Effect,[7],9.38%
same,Percent Effect,[8],13.6%
same,Percent Effect,[9],1.55%
O=C(CCC1CCCC1)NCCn1nc(C2CCNC2)c2cccnc21 (stereo not given),Percent Effect,[1],-0.0662%
same,Percent Effect,[2],0%
same,Percent Effect,[3],8.6%
same,Percent Effect,[4],2.58%
same,Percent Effect,Trypanosoma cruzi,4.53%
same,Percent Effect,[5],-0.699%
same,Percent Effect,[6],3.26%
same,Percent Effect,Homo sapiens,-34.5%
same,Percent Effect,[7],3.19%
same,Percent Effect,[8],6.41%
same,Percent Effect,[9],-1.12%
Cc1ccc(C)c(OC2CCN(C(=O)c3ccc(C)[nH]c3=O)CC2)c1,Percent Effect,[1],-3.58%
same,Percent Effect,[2],15.8%
same,Percent Effect,[3],-5.18%
same,Percent Effect,[4],6.14%
same,Percent Effect,Trypanosoma cruzi,8.84%
same,Percent Effect,[5],1.53%
same,Percent Effect,[6],10.9%
same,Percent Effect,Homo sapiens,11.6%
same,Percent Effect,[7],5.39%
same,Percent Effect,[8],12.2%
same,Percent Effect,[9],-11.4%
CCOc1ccc(S(=O)(=O)NCc2cccnc2N(C)C)cc1,Percent Effect,[1],-2.65%
same,Percent Effect,[2],27.9%
same,Percent Effect,[3],-9.37%
same,Percent Effect,[4],-4.06%
same,Percent Effect,Trypanosoma cruzi,7.08%
same,Percent Effect,[5],-5.7%
same,Percent Effect,[6],7.29%
same,Percent Effect,Homo sapiens,58.7%
same,Percent Effect,[7],7.39%
same,Percent Effect,[8],26.6%
same,Percent Effect,[9],-5.96%
O=C(CC1CCCC1)NCCn1ccc(-c2ccncc2)n1,Percent Effect,[1],-3.35%
same,Percent Effect,[2],0%
same,Percent Effect,[3],5.83%
same,Percent Effect,[4],6.39%
same,Percent Effect,Trypanosoma cruzi,-3.65%
same,Percent Effect,[5],3.23%
same,Percent Effect,[6],1.92%
same,Percent Effect,Homo sapiens,13.7%
same,Percent Effect,[7],-5.29%
same,Percent Effect,[8],3.85%
same,Percent Effect,[9],1.38%
Cn1ccnc1CN1CCC2(COCCN(Cc3ccsc3)C2)C1 (stereo not given),Percent Effect,[1],-3.36%
same,Percent Effect,[2],13%
same,Percent Effect,[3],-5.28%
same,Percent Effect,[4],12.1%
same,Percent Effect,Trypanosoma cruzi,6%
same,Percent Effect,[5],-11%
same,Percent Effect,[6],12.2%
same,Percent Effect,Homo sapiens,-9.92%
same,Percent Effect,[7],9.68%
same,Percent Effect,[8],21%
same,Percent Effect,[9],-6.67%
Cc1nc(CN2CCN(C(=O)c3cc(C4CC4)on3)CC2)cs1,Percent Effect,[1],-6.45%
same,Percent Effect,[2],13%
same,Percent Effect,[3],2.57%
same,Percent Effect,[4],3.64%
same,Percent Effect,Trypanosoma cruzi,-0.686%
same,Percent Effect,[5],5.68%
same,Percent Effect,[6],4.45%
same,Percent Effect,Homo sapiens,-4.72%
same,Percent Effect,[7],4.76%
same,Percent Effect,[8],18.8%
same,Percent Effect,[9],-6%
Cc1nc(C)n(CC2CCCN(c3ncnc4sccc34)C2)n1 (stereo not given),Percent Effect,[1],-2.59%
same,Percent Effect,[2],13.5%
same,Percent Effect,[3],-5.88%
same,Percent Effect,[4],-5.07%
same,Percent Effect,Trypanosoma cruzi,-6.32%
same,Percent Effect,[5],0.401%
same,Percent Effect,[6],9.91%
same,Percent Effect,Homo sapiens,65.9%
same,Percent Effect,[7],6.4%
same,Percent Effect,[8],16.1%
same,Percent Effect,[9],-6.06%
O=C(c1cccc2c1OCO2)N1CCCC1Cn1cccn1 (stereo not given),Percent Effect,[1],-4.17%
same,Percent Effect,[2],-2.6%
same,Percent Effect,[3],1.97%
same,Percent Effect,[4],4.11%
same,Percent Effect,Trypanosoma cruzi,-1.47%
same,Percent Effect,[5],-1.9%
same,Percent Effect,[6],6.55%
same,Percent Effect,Homo sapiens,14.8%
same,Percent Effect,[7],3.81%
same,Percent Effect,[8],9.41%
same,Percent Effect,[9],-8.43%

# Reference: ChEMBL document CHEMBL3988442, “University of Dundee, Small-Polar-MMV Screening Library” (2021)
